Drawing on PubChem BioAssay (NCI), this text covers growth for eight molecules.

Among the test systems are SR leukemia; RPMI-8226 leukemia; OVCAR-8 ovarian; OVCAR-5 ovarian; OVCAR-4 ovarian; SK-OV-3 ovarian; IGROV1 ovarian; OVCAR-3 ovarian; HS 578T breast; NCI/ADR-RES ovarian; T-47D breast; BT-549 breast; MDA-MB-435 melanoma; SW-620 colon; MCF7 breast; HCT-116 colon; HCC-2998 colon; KM12 colon.
Holding throughout (assay): NCI-60 one-dose screen, 48 h (100 = growth as untreated, 0 = no growth, -100 = all killed)
What all share (conditions): 10 µM unless noted

Molecules are shown by their SMILES. About 83,000 compounds went through this panel and 20% of them were active in at least one assay; those are over-represented in the sample as a whole.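 Testing used 96-well plates and a 48-hour single-concentration exposure. Example: -40 means 40% of the starting cells died.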 Values without a mark were called inactive. The source made the active and inactive calls. Rule for the calls: active = growth percent below 10; inactive = the rest.

In the case of `C[C@@H](Nc1ncnc2ccc(-c3cnc(N)nc3)cc12)c1ccc(F)cc1`, the growth was 85.3% in the experiment with SR leukemia; 83.6% in the experiment on RPMI-8226 leukemia; 78.1% in the experiment on OVCAR-8 ovarian; 44.6% in the experiment on OVCAR-5 ovarian; 74.3% in the experiment with OVCAR-4 ovarian; 103% in the experiment with SK-OV-3 ovarian. Further, the growth with IGROV1 ovarian was 28.7%; in the experiment with OVCAR-3 ovarian, 69.2%; in the experiment with HS 578T breast it was 69.2%; in the experiment on NCI/ADR-RES ovarian it was 86%; with T-47D breast it was 67.8%; with BT-549 breast, 69.3%. For the same molecule, the growth in the experiment with MDA-MB-435 melanoma was 95.3%; in the experiment on SW-620 colon it was 95.8%; in the experiment on MCF7 breast, 82.5%; in the experiment with HCT-116 colon, 85.3%; in the experiment on HCC-2998 colon, 87.1%; with KM12 colon, 98.7%.
Regarding `CCOC(=O)c1ccc2c(c1)ncn2-c1ccc(NC(=O)Nc2cccc(C)c2)cc1`, the growth in the experiment on SR leukemia was 19.9%; in the experiment with RPMI-8226 leukemia, 45.5%; in the experiment on OVCAR-8 ovarian it was 83.8%; in the experiment on OVCAR-5 ovarian, 85.5%; with OVCAR-4 ovarian it was 75.7%; in the experiment with SK-OV-3 ovarian it was 97.5%. Further, the growth is 98.9% in the experiment on IGROV1 ovarian; 96.9% in the experiment with OVCAR-3 ovarian; 84.1% with HS 578T breast; 72.2% with NCI/ADR-RES ovarian; 31.2% with T-47D breast; 115% with BT-549 breast. The growth in the experiment on MDA-MB-435 melanoma is 77.6%; in the experiment with SW-620 colon, 81.6%; in the experiment on MCF7 breast it was 54.7%; with HCT-116 colon it was 57.2%; in the experiment with HCC-2998 colon, 90.6%; with KM12 colon, 27.7%.
Consider `N#CC(C#N)=Cc1cc2ccccc2nc1Oc1ccc(C(F)(F)F)cc1`, for which the growth in the experiment on SR leukemia is 30.8%; in the experiment on RPMI-8226 leukemia, 3.66% (active); with OVCAR-8 ovarian, 92.5%; with OVCAR-5 ovarian, 102%; with OVCAR-4 ovarian it was 99.7%; with SK-OV-3 ovarian, 88.6%. The growth is 79.3% in the experiment with IGROV1 ovarian; 101% with OVCAR-3 ovarian; 96.9% in the experiment on HS 578T breast; 92.5% with NCI/ADR-RES ovarian; 90.6% in the experiment with T-47D breast; 96.2% in the experiment on BT-549 breast. The growth in the experiment with MDA-MB-435 melanoma was 97%; in the experiment with SW-620 colon, 74.5%; in the experiment on MCF7 breast, 56.9%; with HCT-116 colon, 89.8%; in the experiment on HCC-2998 colon, 106%; in the experiment on KM12 colon, 88.5%.
In the case of `c1ccc2cc(Cn3c(-c4cccc5ccccc45)[n+](Cc4ccc5ccccc5c4)c4c5ccccc5c5ccccc5c43)ccc2c1`, the growth was -56% (active) in the experiment on SR leukemia; -38.7% (active) in the experiment with RPMI-8226 leukemia; -67% (active) with OVCAR-8 ovarian; -76.7% (active) with OVCAR-5 ovarian; -80% (active) with OVCAR-4 ovarian; -79.4% (active) in the experiment on SK-OV-3 ovarian. In addition, the growth in the experiment with IGROV1 ovarian was -71.8% (active); in the experiment with OVCAR-3 ovarian, -89.4% (active); with HS 578T breast, -42.1% (active); in the experiment with NCI/ADR-RES ovarian, 17.7%; in the experiment with T-47D breast, -70.8% (active); with BT-549 breast, -70.5% (active). The growth in the experiment with MDA-MB-435 melanoma was -83.7% (active); with SW-620 colon, -78.2% (active); with MCF7 breast, -64.7% (active); in the experiment with HCT-116 colon, -73.5% (active); in the experiment with HCC-2998 colon, -84.7% (active); with KM12 colon, -82.2% (active).
Turning to `CC(=O)N1c2ccccc2NC2=C(C(=O)NC2(C)C)C1c1ccco1` (centres undefined), the growth in the experiment with SR leukemia is 29.1%; in the experiment with RPMI-8226 leukemia, 63.1%; in the experiment on OVCAR-8 ovarian it was 100%; in the experiment on OVCAR-5 ovarian it was 95.1%; in the experiment with OVCAR-4 ovarian, 93.8%; in the experiment on SK-OV-3 ovarian, 95.6%. Also, the growth with IGROV1 ovarian is 56.7%; in the experiment on OVCAR-3 ovarian, 97.1%; with HS 578T breast it was 83.3%; in the experiment on NCI/ADR-RES ovarian it was 102%; in the experiment with T-47D breast, 110%; in the experiment with BT-549 breast it was 86%. The growth was -19.1% (active) in the experiment with MDA-MB-435 melanoma; 81.1% in the experiment with SW-620 colon; 37.9% in the experiment with MCF7 breast; 87.8% in the experiment with HCT-116 colon; 88.1% with HCC-2998 colon; 51.2% in the experiment with KM12 colon.
On to `CCCCCN1C=C/C(=C\C(=O)n2ccc3ccccc32)c2ccccc21`, for which the growth in the experiment on SR leukemia is 82.8%; in the experiment on RPMI-8226 leukemia, 73.7%; in the experiment with OVCAR-8 ovarian, 93.6%; in the experiment on OVCAR-5 ovarian, 93.7%; in the experiment on OVCAR-4 ovarian, 71.6%; in the experiment on SK-OV-3 ovarian, 78.5%. Moreover, the growth in the experiment on IGROV1 ovarian is 65.5%; in the experiment on OVCAR-3 ovarian, 86.4%; in the experiment on HS 578T breast it was 92.2%; with NCI/ADR-RES ovarian, 94.3%; with T-47D breast, 70%; with BT-549 breast, 96.9%. The growth is 96.1% in the experiment on MDA-MB-435 melanoma; 85.2% in the experiment with SW-620 colon; 73.5% in the experiment on MCF7 breast; 72.6% in the experiment with HCT-116 colon; 107% in the experiment on HCC-2998 colon; 89.2% in the experiment on KM12 colon.
Consider `COc1cccc(-c2ccc3c(c2)NC(=O)/C3=C\c2ccc[nH]2)c1`, for which the growth was 8.43% (active) with SR leukemia; 17.5% in the experiment with RPMI-8226 leukemia; 74.2% in the experiment on OVCAR-8 ovarian; 53.2% in the experiment with OVCAR-5 ovarian; 54.7% with OVCAR-4 ovarian; 58.9% with SK-OV-3 ovarian. Moreover, the growth was 29.7% in the experiment on IGROV1 ovarian; 12.7% in the experiment on OVCAR-3 ovarian; 56.4% in the experiment with HS 578T breast; 40.4% in the experiment with NCI/ADR-RES ovarian; 13.6% with T-47D breast; 36.6% in the experiment on BT-549 breast. The growth in the experiment with MDA-MB-435 melanoma was 8.7% (active); in the experiment on SW-620 colon, 25.1%; with MCF7 breast it was 11.3%; in the experiment with HCT-116 colon, 23.5%; in the experiment on HCC-2998 colon, 25.4%; in the experiment on KM12 colon, 9.35% (active).
For the molecule `COCc1cnccc1NC1CCCCCC1`, the growth is 101% with SR leukemia; 104% with RPMI-8226 leukemia; 96.3% with OVCAR-8 ovarian; 108% in the experiment with OVCAR-5 ovarian; 98.6% in the experiment with OVCAR-4 ovarian; 111% with SK-OV-3 ovarian. Further, the growth in the experiment on IGROV1 ovarian was 110%; in the experiment on OVCAR-3 ovarian, 102%; in the experiment with HS 578T breast, 96%; in the experiment on NCI/ADR-RES ovarian, 100%; with T-47D breast, 98.7%; in the experiment on BT-549 breast, 119%. In addition, the growth with MDA-MB-435 melanoma was 104%; with SW-620 colon it was 99.3%; with MCF7 breast, 97.2%; with HCT-116 colon, 100%; with HCC-2998 colon, 103%; in the experiment with KM12 colon it was 100%.
